About 7,900 targets were measured; listed, in parts, are those with a hit and a random draw of the rest. About 0.6% of all pairs of compound and target were hits.
Legend:
Assay in all cases: log2 fold change, soluble protein after heating vs DMSO (PISA); higher = thermal stabilisation; K562 cells, 10 uM, 30 min; active = over 0.2 and 3.5 SD of the protein, either way, in both replicates (recomputed)
[1] = compound: C1=CC=C(C=C1)[C@H](COC2=CC3=C(C=C2)NC(=O)N3)NC(=O)C4=CC=CN(C4=O)CC5=CC(=C(C=C5)F)F
Summary of the method: (§1)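 K562 cells at 2×10^6 cells/mL were given 10 μM compound for 30 min. Aliquots then went through 3 min of heating across 48°C-58°C, were pooled, and were extracted in PBS with 0.5% NP-40 at 4°C, and the supernatant after 21,000xg for 90 min was quantified by TMTpro 16plex LC-MS/MS with channel sums equalised. Thermal stability relative to control samples, from duplicates, is given as log2 fold change.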

[2] = compound: CC1=C(SC2=C1C(=N[C@H](C3=NN=C(N32)C)CC(=O)N)C4=CC=C(C=C4)Cl)C
Summary of the method: as §1

[3] = compound: CC1=C2C(=CC=C1)N=C(N(C2=O)C3=CC=CC=C3C)CN4C=NC5=C(N=CN=C54)N
Summary of the method: as §1

[4] = compound: Cc1sc2c(c1C)C(c1ccc(Cl)cc1)=N[C@@H](CC(=O)OC(C)(C)C)c1nnc(C)n1-2
Summary of the method: as §1

[5] = compound: c1ccc([C@@H]2C[C@H]2NC2CCNCC2)cc1
Summary of the method: as §1

Measured: log2 fold change

PLCG1 isoform 2 (UniProt P19174)
inactive: [1] -0.059 | [2] 0.038 | [3] 0.033 | [4] 0.063 | [5] -0.028

PRKCD (UniProt Q05655)
UniProt Q05655, sequence (Q05655 whole entry, looked up): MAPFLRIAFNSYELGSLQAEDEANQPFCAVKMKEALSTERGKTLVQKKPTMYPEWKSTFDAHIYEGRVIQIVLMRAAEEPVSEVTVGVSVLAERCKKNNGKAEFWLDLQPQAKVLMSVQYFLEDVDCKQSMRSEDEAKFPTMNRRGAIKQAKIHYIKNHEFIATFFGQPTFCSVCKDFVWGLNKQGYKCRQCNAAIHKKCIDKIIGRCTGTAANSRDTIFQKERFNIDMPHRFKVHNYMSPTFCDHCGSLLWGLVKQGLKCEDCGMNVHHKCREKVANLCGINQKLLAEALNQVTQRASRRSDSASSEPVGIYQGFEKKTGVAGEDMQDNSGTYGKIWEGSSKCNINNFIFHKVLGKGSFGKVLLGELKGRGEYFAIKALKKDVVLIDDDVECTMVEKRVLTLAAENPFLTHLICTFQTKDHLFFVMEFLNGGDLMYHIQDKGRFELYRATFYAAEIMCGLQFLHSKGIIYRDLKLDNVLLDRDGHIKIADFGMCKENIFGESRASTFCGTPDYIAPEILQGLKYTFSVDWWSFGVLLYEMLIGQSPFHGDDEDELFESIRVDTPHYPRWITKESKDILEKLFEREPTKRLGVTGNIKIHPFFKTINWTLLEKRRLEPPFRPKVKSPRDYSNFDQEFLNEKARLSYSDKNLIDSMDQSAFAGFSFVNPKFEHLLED
inactive: [1] -0.05 | [2] 0.082 | [3] 0.071 | [4] 0.004 | [5] -0.021

POMP (UniProt Q9Y244)
inactive: [1] -0.101 | [2] -0.077 | [3] -0.069 | [4] -0.018 | [5] -0.009

PARP1 (UniProt P09874)
UniProt P09874, sequence (P09874 whole entry, looked up): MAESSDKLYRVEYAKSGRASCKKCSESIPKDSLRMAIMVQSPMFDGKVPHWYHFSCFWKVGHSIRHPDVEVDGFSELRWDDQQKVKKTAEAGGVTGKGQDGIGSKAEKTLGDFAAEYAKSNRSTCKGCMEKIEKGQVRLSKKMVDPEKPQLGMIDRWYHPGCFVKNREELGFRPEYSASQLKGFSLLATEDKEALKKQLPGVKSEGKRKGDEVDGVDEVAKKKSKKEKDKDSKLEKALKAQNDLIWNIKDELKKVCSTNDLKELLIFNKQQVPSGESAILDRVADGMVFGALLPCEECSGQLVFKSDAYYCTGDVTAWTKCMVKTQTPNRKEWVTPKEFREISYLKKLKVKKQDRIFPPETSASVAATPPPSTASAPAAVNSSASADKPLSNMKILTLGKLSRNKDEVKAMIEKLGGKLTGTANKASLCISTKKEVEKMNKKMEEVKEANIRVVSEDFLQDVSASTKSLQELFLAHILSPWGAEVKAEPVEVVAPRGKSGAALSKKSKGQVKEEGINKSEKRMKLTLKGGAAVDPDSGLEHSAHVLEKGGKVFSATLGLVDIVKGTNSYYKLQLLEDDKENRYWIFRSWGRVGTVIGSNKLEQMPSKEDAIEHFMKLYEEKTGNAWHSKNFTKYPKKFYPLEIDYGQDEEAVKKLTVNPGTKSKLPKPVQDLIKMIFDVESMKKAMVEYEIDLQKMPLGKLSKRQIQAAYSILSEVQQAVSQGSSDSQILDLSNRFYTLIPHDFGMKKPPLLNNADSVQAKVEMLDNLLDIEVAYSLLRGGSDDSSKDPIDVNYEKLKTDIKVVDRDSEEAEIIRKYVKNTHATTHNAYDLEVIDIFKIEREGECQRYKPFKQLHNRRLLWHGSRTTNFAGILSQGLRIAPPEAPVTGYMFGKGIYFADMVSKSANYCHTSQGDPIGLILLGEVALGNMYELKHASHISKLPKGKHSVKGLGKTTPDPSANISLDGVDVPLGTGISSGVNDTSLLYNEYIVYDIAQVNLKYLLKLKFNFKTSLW
inactive: [1] -0.098 | [2] 0.027 | [3] 0.182 | [4] -0.069 | [5] -0.101

PTMA (UniProt P06454)
UniProt P06454, sequence (P06454 whole entry, looked up): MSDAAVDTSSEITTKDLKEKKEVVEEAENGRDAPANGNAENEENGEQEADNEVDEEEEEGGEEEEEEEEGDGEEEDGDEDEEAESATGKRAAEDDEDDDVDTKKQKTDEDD
inactive: [1] 0.029 | [2] 0.017 | [3] -0.105 | [4] -0.166 | [5] -0.009

PPP1R14A (UniProt Q96A00)
inactive: [1] 0.011 | [2] 0.009 | [3] -0.002 | [4] 0.061 | [5] -0.013

PPID (UniProt Q08752)
inactive: [1] -0.079 | [2] 0.031 | [3] 0.036 | [4] -0.035 | [5] -0.031

PGM3 isoform 4 (UniProt O95394)
UniProt O95394, sequence (O95394 whole entry, looked up): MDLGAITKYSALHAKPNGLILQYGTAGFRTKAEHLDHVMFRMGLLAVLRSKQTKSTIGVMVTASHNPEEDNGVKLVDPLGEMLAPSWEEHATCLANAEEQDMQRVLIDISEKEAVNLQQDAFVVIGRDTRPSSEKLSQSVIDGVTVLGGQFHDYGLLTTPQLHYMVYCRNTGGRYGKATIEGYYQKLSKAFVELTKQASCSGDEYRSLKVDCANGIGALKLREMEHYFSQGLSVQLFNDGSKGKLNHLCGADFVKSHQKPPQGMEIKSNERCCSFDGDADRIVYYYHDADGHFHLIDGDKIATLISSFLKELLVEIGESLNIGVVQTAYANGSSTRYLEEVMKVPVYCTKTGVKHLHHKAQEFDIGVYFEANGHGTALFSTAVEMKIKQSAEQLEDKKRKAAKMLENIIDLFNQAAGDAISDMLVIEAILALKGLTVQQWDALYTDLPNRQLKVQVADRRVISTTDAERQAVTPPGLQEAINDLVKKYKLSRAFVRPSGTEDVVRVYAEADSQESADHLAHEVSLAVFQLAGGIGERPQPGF
inactive: [1] -0.082 | [2] 0.039 | [3] 0.066 | [4] 0.012 | [5] -0.088

PCID2 (UniProt Q5JVF3)
inactive: [1] -0.18 | [2] 0.057 | [3] 0.159 | [4] 0.033 | [5] -0.071

PMM2 (UniProt O15305)
inactive: [1] 0.003 | [2] 0.046 | [3] -0.027 | [4] 0.06 | [5] 0.009

PSMA3 (UniProt P25788)
UniProt P25788, sequence (P25788 whole entry, looked up): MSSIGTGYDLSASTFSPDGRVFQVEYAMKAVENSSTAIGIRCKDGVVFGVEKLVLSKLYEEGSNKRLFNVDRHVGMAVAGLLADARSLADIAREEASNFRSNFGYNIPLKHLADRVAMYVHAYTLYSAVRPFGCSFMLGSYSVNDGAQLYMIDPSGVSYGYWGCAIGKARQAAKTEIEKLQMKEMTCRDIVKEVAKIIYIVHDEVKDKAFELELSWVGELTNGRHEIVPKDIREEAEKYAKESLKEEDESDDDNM
inactive: [1] 0.051 | [2] -0.062 | [3] -0.022 | [4] -0.036 | [5] -0.029

PEA15 isoform 2 (UniProt Q15121)
UniProt Q15121, sequence (Q15121 whole entry, looked up): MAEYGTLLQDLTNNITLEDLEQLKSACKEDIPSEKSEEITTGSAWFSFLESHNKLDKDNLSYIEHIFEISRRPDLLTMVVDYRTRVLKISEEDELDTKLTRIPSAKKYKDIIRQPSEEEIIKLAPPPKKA
inactive: [1] -0.014 | [2] 0.1 | [3] 0.116 | [4] -0.063 | [5] -0.015

PPIL4 (UniProt Q8WUA2)
UniProt Q8WUA2, sequence (Q8WUA2 whole entry, looked up): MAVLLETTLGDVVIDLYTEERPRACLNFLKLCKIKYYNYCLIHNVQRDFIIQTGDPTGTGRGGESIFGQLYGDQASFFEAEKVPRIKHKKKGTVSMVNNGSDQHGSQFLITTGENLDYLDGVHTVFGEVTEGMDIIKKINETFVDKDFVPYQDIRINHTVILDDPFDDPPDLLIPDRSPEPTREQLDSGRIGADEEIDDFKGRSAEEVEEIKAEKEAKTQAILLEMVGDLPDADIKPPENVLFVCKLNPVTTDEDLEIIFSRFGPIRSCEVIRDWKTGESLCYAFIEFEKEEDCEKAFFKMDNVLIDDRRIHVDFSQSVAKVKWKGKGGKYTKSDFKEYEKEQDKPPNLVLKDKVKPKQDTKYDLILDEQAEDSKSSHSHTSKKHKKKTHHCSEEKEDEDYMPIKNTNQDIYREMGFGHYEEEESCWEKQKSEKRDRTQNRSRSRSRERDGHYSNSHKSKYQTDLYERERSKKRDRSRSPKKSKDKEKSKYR
inactive: [1] 0.012 | [2] -0.022 | [3] 0.036 | [4] 0.039 | [5] 0.016

PRCP (UniProt P42785)
inactive: [1] 0.023 | [2] -0.036 | [3] -0.061 | [4] 0.018 | [5] 0.062

PIGG (UniProt Q5H8A4)
inactive: [1] 0.12 | [2] 0.031 | [3] -0.091 | [4] 0.006 | [5] -0.003

POLR2D (UniProt O15514)
inactive: [1] 0.003 | [2] 0.134 | [3] -0.006 | [4] 0.17 | [5] 0.045

PDCD2L (UniProt Q9BRP1)
inactive: [1] -0.031 | [2] 0.055 | [3] 0.109 | [4] 0.021 | [5] 0.091

PIK3R1 (UniProt P27986)
inactive: [1] -0.059 | [2] 0.019 | [3] 0.138 | [4] 0.005 | [5] -0.027

PSMD5 (UniProt Q16401)
inactive: [1] 0 | [2] 0.028 | [3] 0.006 | [4] -0.006 | [5] -0.001

PKM (UniProt P14618)
inactive: [1] -0.008 | [2] 0.032 | [3] 0.004 | [4] -0.005 | [5] 0.026

PKN2 (UniProt Q16513)
inactive: [1] -0.075 | [2] 0.103 | [3] 0.066 | [4] 0.029 | [5] 0.044

PRPF38B (UniProt Q5VTL8)
UniProt Q5VTL8, sequence (Q5VTL8 whole entry, looked up): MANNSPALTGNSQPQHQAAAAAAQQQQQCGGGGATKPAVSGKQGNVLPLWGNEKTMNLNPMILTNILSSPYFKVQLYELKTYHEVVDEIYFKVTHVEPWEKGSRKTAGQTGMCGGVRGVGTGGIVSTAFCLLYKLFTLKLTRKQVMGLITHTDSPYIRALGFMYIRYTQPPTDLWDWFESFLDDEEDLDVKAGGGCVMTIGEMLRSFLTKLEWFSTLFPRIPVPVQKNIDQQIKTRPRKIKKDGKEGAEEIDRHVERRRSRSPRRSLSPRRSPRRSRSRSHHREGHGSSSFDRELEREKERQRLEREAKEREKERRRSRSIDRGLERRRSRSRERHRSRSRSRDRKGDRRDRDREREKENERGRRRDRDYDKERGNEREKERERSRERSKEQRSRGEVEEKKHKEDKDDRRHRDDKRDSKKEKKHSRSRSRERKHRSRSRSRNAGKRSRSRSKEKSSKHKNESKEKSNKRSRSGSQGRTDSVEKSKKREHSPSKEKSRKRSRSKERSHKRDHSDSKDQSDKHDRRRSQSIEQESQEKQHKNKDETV
inactive: [1] 0.038 | [2] 0.066 | [3] 0.052 | [4] 0.056 | [5] 0.032

PC (UniProt P11498)
UniProt P11498, sequence (P11498 whole entry, looked up): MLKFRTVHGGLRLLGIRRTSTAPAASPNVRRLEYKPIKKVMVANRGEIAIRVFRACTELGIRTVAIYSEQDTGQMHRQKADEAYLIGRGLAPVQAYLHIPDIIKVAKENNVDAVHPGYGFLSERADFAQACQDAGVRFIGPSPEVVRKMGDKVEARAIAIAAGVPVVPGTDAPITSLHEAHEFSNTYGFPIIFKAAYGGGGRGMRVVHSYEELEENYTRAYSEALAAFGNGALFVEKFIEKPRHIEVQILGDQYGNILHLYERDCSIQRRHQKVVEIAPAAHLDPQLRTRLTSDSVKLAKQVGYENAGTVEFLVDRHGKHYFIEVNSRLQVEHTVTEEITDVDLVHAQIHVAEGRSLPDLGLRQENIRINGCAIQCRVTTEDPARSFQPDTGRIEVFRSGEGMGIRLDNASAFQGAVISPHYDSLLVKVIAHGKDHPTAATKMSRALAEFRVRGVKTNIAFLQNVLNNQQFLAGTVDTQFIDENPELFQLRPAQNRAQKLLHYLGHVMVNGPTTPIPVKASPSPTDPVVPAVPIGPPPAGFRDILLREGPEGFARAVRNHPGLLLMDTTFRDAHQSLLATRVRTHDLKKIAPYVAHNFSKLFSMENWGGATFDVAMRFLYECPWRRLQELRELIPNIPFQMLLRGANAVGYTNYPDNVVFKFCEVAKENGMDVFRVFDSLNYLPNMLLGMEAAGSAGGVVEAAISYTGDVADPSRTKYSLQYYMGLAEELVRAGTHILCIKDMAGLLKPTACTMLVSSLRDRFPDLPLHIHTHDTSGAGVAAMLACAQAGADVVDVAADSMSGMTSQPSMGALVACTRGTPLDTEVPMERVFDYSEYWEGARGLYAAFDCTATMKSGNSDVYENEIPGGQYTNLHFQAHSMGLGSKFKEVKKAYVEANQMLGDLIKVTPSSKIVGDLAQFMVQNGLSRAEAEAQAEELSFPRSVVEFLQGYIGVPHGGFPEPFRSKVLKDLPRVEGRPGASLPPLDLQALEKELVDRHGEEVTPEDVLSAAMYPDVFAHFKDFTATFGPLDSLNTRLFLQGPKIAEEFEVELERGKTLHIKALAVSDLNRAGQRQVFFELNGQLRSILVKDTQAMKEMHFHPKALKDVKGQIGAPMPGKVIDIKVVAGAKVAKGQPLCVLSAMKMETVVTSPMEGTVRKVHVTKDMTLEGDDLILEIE
inactive: [1] -0.012 | [2] 0.031 | [3] 0.111 | [4] 0.025 | [5] -0.021

PLBD2 (UniProt Q8NHP8)
inactive: [1] 0.011 | [2] 0.01 | [3] 0.01 | [4] -0.006 | [5] 0.007

— the supplement of paper PMC10849652
